Only some compounds are listed: those with a hit (about 8% of all), similar ones and a draw of the others.
Gal4-VP16 FLuc: Gal4-VP16 reporter inhibition counter-screen. Potency, µM (doses to about 53.6 µM), for inactives: at the highest dose activity, negative = inhibition, usual class: inhibitors. 3.5% of 310,000 active. Drosophila S2 Gal4-VP16 UAS-luciferase, luminescence, 20 h;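 further: Gal4-VP16 expression switched on by copper sulfate through the metallothionein promoter; potency means the concentration at half of the fitted maximal effect; nearly all actives have a fitted effect of over 50% in size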
TSHR antagonist: antagonists of human thyroid stimulating hormone receptor | TSHR-expressing cells, TSH-stimulated cAMP HTRF, 2 h; stronger effect = lower value | activity change, negative = inhibition, % at 11.5 µM | 0.2% of 330,000 active | AID 504810;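 active means activity change below a set negative limit, meaning inhibition stronger than a set level, cut at about -70% in these data; inconclusive means activity change between two set negative limits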
Target sequence (P16473 whole entry, looked up): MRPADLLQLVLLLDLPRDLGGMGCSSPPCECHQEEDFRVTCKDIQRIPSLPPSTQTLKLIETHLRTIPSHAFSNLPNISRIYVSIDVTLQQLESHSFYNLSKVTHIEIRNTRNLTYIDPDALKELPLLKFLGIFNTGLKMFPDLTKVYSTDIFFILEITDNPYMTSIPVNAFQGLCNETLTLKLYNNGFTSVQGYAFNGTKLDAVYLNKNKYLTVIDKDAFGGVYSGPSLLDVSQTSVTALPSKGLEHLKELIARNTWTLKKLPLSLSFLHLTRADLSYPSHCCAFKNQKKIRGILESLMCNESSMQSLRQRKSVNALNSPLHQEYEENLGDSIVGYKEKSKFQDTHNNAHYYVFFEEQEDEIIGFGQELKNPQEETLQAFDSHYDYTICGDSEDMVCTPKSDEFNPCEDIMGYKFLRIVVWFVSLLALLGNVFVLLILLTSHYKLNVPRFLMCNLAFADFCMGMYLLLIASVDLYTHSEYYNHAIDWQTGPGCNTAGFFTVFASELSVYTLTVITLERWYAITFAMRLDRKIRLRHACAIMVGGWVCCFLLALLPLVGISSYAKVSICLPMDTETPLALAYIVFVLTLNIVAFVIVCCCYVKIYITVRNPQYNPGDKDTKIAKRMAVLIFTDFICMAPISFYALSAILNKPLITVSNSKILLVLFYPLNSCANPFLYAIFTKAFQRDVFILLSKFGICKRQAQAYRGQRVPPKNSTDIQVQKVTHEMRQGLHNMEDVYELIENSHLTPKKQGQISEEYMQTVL
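Freshly harvested TSHR cells receive pin-tooled compound, then EC80 TSH at 4nM final. After 2 hours at 37 deg C, antibody in lysis buffer and cAMP-d2 are added; 30 minutes at ambient temperature precede the HTRF read.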
ELG1 repair inh: ELG1-dependent DNA repair inhibition | Potency, µM (series often up to 46.1 µM), for the others: top-dose activity change, negative = inhibition, hits mostly inhibitors | 2.3% of 330,000 active | HEK293T ELG1-luciferase reporter, luminescence, 16 h; DNA damage induced by 5-fluorouridine; further: potency means the concentration at half of the fitted maximal effect; nearly all actives have a fitted effect of over 55% in size
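DMSO vehicle served as the neutral condition. Each well held 2,000 cells given 5-fluorouridine plus compound; after 16 hr at 37 °C/5% CO2, ONE-Glo was added and luciferase measured 30 min later.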
FBPA coupling cs: counter-screen for Giardia aldolase inhibitors: coupling enzyme system; coupling enzyme system counterscreen, AmpLite Red fluorescence; activity change, negative = inhibition, % at 58.2 µM, hits read low; 0.67% of 290,000 active; AID 2472; in the data active means activity change below about -30%
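Final compound at 57.5 uM, incubated 10 min at RT with coupling enzyme reagent (glyceraldehyde-3-phosphate), then 20 min with substrate and AmpLite Red detection. Fluorescence read at 525/598 nm; tests interference with the coupling assay, not aldolase inhibition.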
RORgamma inh: blocks mouse ROR gamma transcriptional activity; P51450; Drosophila S2 Gal4-RORgamma UAS-luciferase reporter, 20 h; Potency, µM (series often up to 53.6 µM), for the others: at the top dose activity change, negative = inhibition, most hits filed as inhibitors; 5.4% of 310,000 active; AID 2551; further: potency means the concentration at half of the fitted maximal effect; nearly all actives have a fitted effect of over 60% in size
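In this cell-based reporter format, copper sulfate (700 uM final) drives Gal4–ROR gamma fusion expression from a metallothionein promoter in Drosophila Schneider cells; compounds preincubated 1 hr, reporter read after 20 hr at ambient temperature.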
An asterisk follows results filed as active. Unless noted, the call rests on the fitted dose curve; in most records, active means well fitted curve in the direction sought with a large enough effect; inconclusive means small, poorly fitted or top-dose-only effect, or another doubt; inactive means no such curve, though single readings can be large; an effect the other way counts as inactive or inconclusive. On the % scale 0 is the no-effect control and ±100 the full control effect.

Cc1cc(N/N=C/c2ccc(O)cc2O)nc(N2CCOCC2)n1 was read as Gal4-VP16 FLuc 0.0%, TSHR antagonist -7.5, ELG1 repair inh inconclusive, FBPA coupling cs -2.5 and RORgamma inh 28.4%.
Screening CCc1c(C)nc2ncnn2c1N1CCC(C(=O)N2CCN(c3ccc(F)cc3)CC2)CC1 returned Gal4-VP16 FLuc -17.2%, TSHR antagonist 3.8, ELG1 repair inh 23.1µM*, FBPA coupling cs 1.4 and RORgamma inh 39.7%.
Screening CCCCn1c(SCC(N)=O)nc2c(sc3ccccc32)c1=O returned Gal4-VP16 FLuc 5.9%, TSHR antagonist -10.1, ELG1 repair inh inconclusive, FBPA coupling cs 2.5 and RORgamma inh 3.3%.
For CCN1CCc2c(sc(N)c2C#N)C1 the results were Gal4-VP16 FLuc 3.0%, TSHR antagonist -5.0, ELG1 repair inh -3.5%, FBPA coupling cs -18.4 and RORgamma inh 1.6%.
`COc1ccc(C(=O)CSc2ccc(-c3ccccc3)nn2)cc1` gave Gal4-VP16 FLuc 2.1%, TSHR antagonist -10.5, ELG1 repair inh 3.5%, FBPA coupling cs -5.1 and RORgamma inh 42.3%.
`c1ccc(-c2nn[nH]n2)c(Nc2cccc3c2CCCC3)c1` gave Gal4-VP16 FLuc -21.6%, FBPA coupling cs 10.2 and RORgamma inh 17.7%.
Screening CC(C)NC(=O)CSc1ccccc1C(=O)N1CCN(S(=O)(=O)Cc2ccccc2)CC1 returned TSHR antagonist 1.0 and ELG1 repair inh 1.8%.
Screening O=C(CCC(=O)Nc1ccc(F)cc1)N/N=C/c1cc([N+](=O)[O-])ccc1O returned Gal4-VP16 FLuc -11.1%, TSHR antagonist 4.1, ELG1 repair inh inconclusive, FBPA coupling cs 3.8 and RORgamma inh 10µM*.
CC1CCC(NC(=O)CSc2nnnn2C)CC1 (stereo unspecified) was read as TSHR antagonist 26.4 and ELG1 repair inh inconclusive.
For O=C(Nc1nnc(CC2=CCCCC2)s1)c1cccs1 the results were Gal4-VP16 FLuc inconclusive, TSHR antagonist -9.9, ELG1 repair inh inconclusive, FBPA coupling cs 8.0 and RORgamma inh inconclusive.
N=C1C=CC=C2C1=NC1(CCCCC1)N2O was read as Gal4-VP16 FLuc -0.5%, TSHR antagonist -17.7, ELG1 repair inh -3.8%, FBPA coupling cs -48.3* and RORgamma inh -36.1%.
For CC(C)Oc1ccc(C(=O)Nc2nnc(SCC(=O)N3CCOCC3)s2)cc1 the results were Gal4-VP16 FLuc 1.78µM*, TSHR antagonist -9.9, ELG1 repair inh inconclusive, FBPA coupling cs 5.5 and RORgamma inh 3.16µM*.
For CC(C)O/C(=N\S(=O)(=O)c1ccc(Cl)cc1)c1ccccc1 the results were Gal4-VP16 FLuc 4.2%, TSHR antagonist 3.1, ELG1 repair inh 1.7%, FBPA coupling cs -0.3 and RORgamma inh -0.3%.
For CC(NC(=O)CCCCCNC(=O)N1CCn2c1nc1ccccc12)c1ccccc1 (stereo unspecified) the results were Gal4-VP16 FLuc 0.4%, TSHR antagonist 13.3, ELG1 repair inh inconclusive, FBPA coupling cs -3.5 and RORgamma inh 39.8%.
`Cc1onc(-c2ccccc2)c1C(=O)NC(=S)Nc1sc2c(c1C#N)CCC(C)C2` (stereo unspecified) gave Gal4-VP16 FLuc inconclusive, TSHR antagonist 4.8, ELG1 repair inh inconclusive, FBPA coupling cs 1.9 and RORgamma inh 2.82µM*.
COc1ccc2c(c1)c(=O)oc1cc(OCC(=O)N3CCC(C)CC3)ccc12 was read as Gal4-VP16 FLuc -23.2%, TSHR antagonist -10.0, ELG1 repair inh -20.7%, FBPA coupling cs 0.7 and RORgamma inh -25.3%.
Nc1nc(Nc2ccc(Cl)cc2)nc2ccccc12 was read as Gal4-VP16 FLuc inconclusive, TSHR antagonist -2.0, ELG1 repair inh inconclusive, FBPA coupling cs 0.3 and RORgamma inh -38.3%.
`COc1ccc(CC(=O)Nc2cc(C)ccc2O)cc1OC` gave Gal4-VP16 FLuc inconclusive, TSHR antagonist 1.0, ELG1 repair inh inconclusive, FBPA coupling cs -2.0 and RORgamma inh 43.1%.
For CC1CCCCC1NC(=O)/C(C#N)=C/c1ccccc1F (stereo unspecified) the results were Gal4-VP16 FLuc 11.2µM*, TSHR antagonist -16.6, ELG1 repair inh 25.9µM*, FBPA coupling cs 0.0 and RORgamma inh 11.2µM*.
Cc1ccc(NC(=S)NC(=O)/C=C/c2ccco2)c(O)c1 was read as Gal4-VP16 FLuc inconclusive, TSHR antagonist 0.5, ELG1 repair inh -1.7%, FBPA coupling cs -3.6 and RORgamma inh 8.91µM*.
`CC(C)(C)c1ccc2c(S(=O)(=O)O)c(C(C)(C)C)ccc2c1` gave Gal4-VP16 FLuc 4.0% and RORgamma inh 32.3%.
For CC(C)=NNc1nc(-c2ccccc2)cs1 the results were Gal4-VP16 FLuc -28.2%, TSHR antagonist -5.0, ELG1 repair inh inconclusive, FBPA coupling cs 0.8 and RORgamma inh inconclusive.
Screening Oc1ccccc1-c1cc(-c2ccc(F)cc2)n[nH]1 returned Gal4-VP16 FLuc -80.2%, TSHR antagonist -19.0, ELG1 repair inh inconclusive, FBPA coupling cs -1.4 and RORgamma inh inconclusive.
Cc1cccc2cc(CN(CCCO)C(=O)Nc3ccccc3Cl)c(=O)[nH]c12 was read as Gal4-VP16 FLuc -1.2%, TSHR antagonist 4.4, ELG1 repair inh inconclusive, FBPA coupling cs 1.4 and RORgamma inh 4.4%.
Screening CCOc1ccc(NC(=S)NCc2ccco2)cc1 returned Gal4-VP16 FLuc inconclusive, TSHR antagonist 8.6, ELG1 repair inh 27.8%, FBPA coupling cs 0.3 and RORgamma inh 14.1µM*.
CC(C#N)Sc1nnc(-c2ccccc2F)n1C1CC1 (stereo unspecified) was read as Gal4-VP16 FLuc 7.6%, TSHR antagonist 5.5, ELG1 repair inh 11.0%, FBPA coupling cs 2.5 and RORgamma inh -13.1%.
`Cc1nonc1OCCNCc1c(C(=O)N2CCCCCCC2)nc2ccc(Cl)cn12` gave Gal4-VP16 FLuc -13.2%, TSHR antagonist 1.2, ELG1 repair inh 7.5%, FBPA coupling cs -7.4 and RORgamma inh 45.6%.
For [C-]#[N+]/C(C#N)=C\c1cc(C(C)(C)C)c(O)c(C(C)(C)C)c1 the results were Gal4-VP16 FLuc 8.91µM*, FBPA coupling cs 4.9 and RORgamma inh 0.199µM*.
CC(C)c1ccc(/C=N/NC(=O)c2nnn(-c3nonc3N)c2CSC2=NCCS2)cc1 was read as Gal4-VP16 FLuc inconclusive, TSHR antagonist -37.5, ELG1 repair inh inconclusive, FBPA coupling cs -1.2 and RORgamma inh 15.8µM*.
O=[N+]([O-])c1ccc(Nc2nc(N/N=C/c3cccc(F)c3)nc(N3CCCC3)n2)cc1 was read as Gal4-VP16 FLuc -29.5%, TSHR antagonist -11.2, ELG1 repair inh 4.61µM*, FBPA coupling cs 2.4 and RORgamma inh inconclusive.
For COc1ccc(N=C2S/C(=C\c3ccc(N4CCOCC4)o3)C(=O)N2CCc2c[nH]c3ccccc23)cc1 the results were Gal4-VP16 FLuc 5.01µM*, TSHR antagonist -14.2, ELG1 repair inh inconclusive, FBPA coupling cs -1.0 and RORgamma inh 6.31µM*.
Screening CCN(CC)Cc1ccc(Nc2ccnc3cc(Cl)ccc23)cc1O returned Gal4-VP16 FLuc -7.0%, FBPA coupling cs -1.2 and RORgamma inh 12.9%.
For Fc1ccc(-[n+]2nc(Nc3ccccc3)sc2-c2c3ccccc3cc3ccccc23)cc1 the results were Gal4-VP16 FLuc -18.1%, TSHR antagonist 50.2, ELG1 repair inh 4.61µM*, FBPA coupling cs -30.7* and RORgamma inh 10µM*.
